# Assay results reported in PubChem BioAssay (NCATS).
# Results filed as inconclusive are left out. A call without a number means that no potency is given here. The source made the active and inactive calls. The call rests on the fitted dose curve; in most records, active means well fitted inhibition curve with a large enough effect; inconclusive means small, poorly fitted or top-dose-only effect; inactive means flat fitted curve, though single readings scatter. Starred links: 1 amine or outer side, 2 acyl side, 3 side chain; linkers in the order of their positions; H or OH if unused. Positions of bridges follow the written chain, without caps; N, C: chain ends. Non-standard residues stand in square brackets, D forms with d. Residues, ends and D or L forms follow the SMILES beside them. ξ: configuration not given here. *: point of attachment. X3 = C[C@@H](Oc1ccc([C@H](N[*:1])C(=O)[*:2])cc1)[C@]1(/C=C\C(=O)[*:3])CO1; d(aIle) = CC[C@H](C)[C@@H](N)C(=O)O; X2 = CC(C)[C@@H](O)C(C)C(=O)*; ξNMeF = CNC(Cc1ccccc1)C(=O)O; ξT = CC(O)C(N)C(=O)O; ξS = NC(CO)C(=O)O
# Assay: qHTS assay for small molecule disruptors of mitochondrial membrane potential screened against the NCATS CANVASS Library (AID 1347389); further: nearly all actives have a fitted effect of over 60% in size
# Conditions: HepG2 mitochondrial membrane potential, m-MPI red/green ratio, 1.5 h; series mostly up to 46.1 µM
# Excerpt: Natural products and their derivatives continue to be wellsprings of nascent therapeutic potential. However, many laboratories have limited resources for biological evaluation, leaving their previously isolated or synthesized compounds largely or completely untested. To address this issue, the Canvass library of natural products was assembled (https://tripod.nih.gov/canvass), in collaboration with academic and industry researchers, for quantitative high-throughput screening (qHTS) across a diverse set of cell-based and biochemical assays. The pure (>85% purity by liquid chromatography/mass spectrometry [LC/MS]) Canvass library of 346 natural products were submitted by 45 academic laboratories and companies around the world. We collected pure natural products to circumvent deconvolution and structure elucidation due to time and resource limitations. The library was formatted into 1536-well plates and evaluated in 50 qHTS (in an 11-pnt concentration series) bioassays with broad scope of disease-relevant mechanisms. The resulting data set from 50 different assays was then systematically analyzed to identify overall trends and specific natural products with interesting biological activities. Reported herein are the results of each individual qHTS and their corresponding assay protocol. In healthy cells, the mitochondria are polarized and mitochondrial-membrane potential indicator (m-MPI) accumulates in the mitochondria as red fluorescent aggregates (emission at 590 nm). As the mitochondrial membrane depolarizes, m-MPI red-colored J-aggregates are converted to green fluorescent monomers (emission at 535 nm) and released from mitochondria into the cytosol. In response to mitochondrial depolarization, the red-to-green fluorescence ratio decreases. National Center for Advancing Translational Sciences (NCATS), Rockville, MD National Institute of Health (NIH), Bethesda, Maryland
# Mitochondrial membrane potential protocol: 2,000 HepG2 cells in 5 uL/well were dispensed into black, clear-bottom 1536-well plates using a Multidrop Combi (Thermo Scientific) dispenser. The assay plates were incubated overnight at 37C to allow cells to attach to the wells, followed by the transfer of 23 nL compound or DMSO vehicle by a pin tool (Kalypsys). The plates were incubated for 1 hr at 37C and 5% CO2, followed by the addition of 5 uL of 2X Mito-MPS dye (BD Biosciences) into each well using Flying Reagent Dispenser (Aurora Discovery) and then following 30 min incubation at 37C. Fluorescence intensity (490nm excitation and 535nm emission for monomers; and 540nm excitation and 590nm emissions for aggregates) was measured using an Envision plate reader.
# Potency means the concentration at half of the fitted maximal effect.
row,Compound,Potency
1,CO[C@@]12c3c(C)cc(O)c4c(=O)occ(c34)C(=O)[C@@H]1[C@]13COC(=O)c4c(O)cc(C)c(c41)C(=O)[C@H]2[C@@H]3OC(C)=O,16.6 µM (active)
2,CO[C@H]([C@@H](C)[C@H]1O[C@]1(C)C[C@H](C)/C=C/C=C(\C)[C@H]1O[C@@H](CC(=O)O)CC[C@@H]1C)[C@@H](C)O,inactive
3,C[N+](C)(C)CCc1c[nH]c2ccccc12,inactive
4,CCCCC1CC[C@H]2CCCC(CCC)N12 (some centres undefined),inactive
5,CCCC[C@@H](C)/C=C1/CN2CCC[C@H]2[C@@](C)(O)[C@@H]1O,inactive
6,CC[C@]12C=CCN3CC[C@]4(C(=C(C(=O)OC)C1)Nc1ccccc14)[C@@H]32,inactive
7,C/C=C1/CN2CC[C@@]34c5ccccc5N(C)[C@@H]3[C@@H]2C[C@@H]1[C@H]4C(=O)OC,inactive
8,C[C@]12CC(O)C3[C@@H](CC[C@@H]4C[C@@H](O)CC[C@]34CO)[C@@]1(O)CC[C@@H]2C1=CC(=O)OC1 (some centres undefined),inactive
9,C=CC(C)(C)[C@@]12C[C@H]3C(=O)N/C(=C/c4cnc[nH]4)C(=O)N3[C@@H]1Nc1ccccc12,inactive
10,C=C(C)[C@H]1C(=O)c2c3c(cc4c5c(n1c24)[C@@]1(C)[C@@H](CC[C@H]2[C@](C)(/C=C/C=C(\C)C(=O)O)[C@@H](O)CC[C@@]21C)C5)C1=CC(C)(C)OC(C)(C)[C@H]1[C@@H]3O,16.6 µM (active)
11,C=C[C@]12C=CCN3CC[C@@]4(c5ccccc5NC(=O)[C@@H]4C1)[C@@H]32,inactive
12,C/C(=C\[C@H](C)C(=O)C[C@H](O)CC1CC(=O)NC(=O)C1)[C@@H]1OC(=O)/C=C/CC/C=C/C=C/[C@@H]1C,inactive
13,CC[C@@H]1CN2CCc3c([nH]c4cccc(OC)c34)[C@@H]2C[C@@H]1/C(=C\OC)C(=O)OC,4.67 µM (active)
14,C=CC(C)(C)[C@@]12C[C@H]3C(=O)N/C(=C\c4cnc[nH]4)C(=O)N3[C@@H]1Nc1ccccc12,inactive
15,CC(C)CC1C(=O)O[C@H](C(C)C)C(=O)N(C)C(CC(C)C)C(=O)O[C@@H](C(C)C)C(=O)N(C)C(CC(C)C)C(=O)O[C@H](C(C)C)C(=O)N(C)C(CC(C)C)C(=O)O[C@@H](C(C)C)C(=O)N1C (some centres undefined),7.41 µM (active)
16,C/C=C1/CN2CC[C@]34C(=C(C(=O)OC)[C@H]1C[C@H]23)Nc1ccccc14,inactive
17,CC[C@@H]1CN2CCC3(Nc4cccc(OC)c4C3=O)[C@@H]2C[C@@H]1/C(=C\OC)C(=O)OC (some centres undefined),inactive
18,C[C@]12CC(O)C3[C@@H](CCC4C[C@@H](O)CC[C@@]43CO)[C@@]1(O)CC[C@@H]2C1=CC(=O)OC1 (some centres undefined),inactive
19,C1=C2CCCN[C@H]2C2CC1[C@H]1CCCCN1C2 (some centres undefined),inactive
20,CO[C@H]1C[C@H](O[C@H]2[C@@H](O)C[C@H](O[C@H]3CC[C@]4(C=O)[C@H]5CC[C@]6(C)C(C7=CC(=O)OC7)CC[C@]6(O)[C@@H]5CC[C@]4(O)C3)O[C@@H]2C)O[C@H](C)[C@H]1O[C@H]1C[C@@H](OC)[C@@H](O[C@@H]2O[C@H](CO)[C@@H](O)[C@H](O)[C@H]2O)[C@@H](C)O1 (some centres undefined),inactive
21,c1ccc2nc3c(cc2c1)[nH]c1ccccc13,16.6 µM (active)
22,CO[C@H]1[C@H](O[C@H]2CC[C@]3(C=O)[C@H]4CC[C@]5(C)[C@@H](C6=CC(=O)OC6)CC[C@]5(O)[C@@H]4CC[C@]3(O)C2)O[C@H](C)[C@H](O)[C@@H]1OC,inactive
23,O[C@H]1C=C[C@@]23CCN(Cc4cc5c(cc42)OCO5)[C@@H]3C1,inactive
24,C/C=C/[C@@H]1[C@H]2C[C@@H](C)CC[C@@H]2C(C)=C[C@H]1C(=O)c1c(O)c(-c2ccc(O)cc2)c[nH]c1=O,14.8 µM (active)
25,CC[C@H](C)[C@H]1NC(=O)[C@@H](NC(=O)C(C)[C@H](O)C(C)C)[C@@H](C)OC(=O)C2COC(=O)CNC(=O)/C=C\[C@]3(CO3)[C@@H](C)Oc3ccc(cc3)[C@H](NC1=O)C(=O)N(C)C(Cc1ccccc1)C(=O)NC(C(C)O)C(=O)N2 (some centres undefined) (X2-T[d(aIle)][X3][ξNMeF][ξT][ξS]; ester 1-C; linker 3-6 via G),inactive
26,CCCC[C@@H]1CC[C@H]2CCCC(CCCO)N12 (some centres undefined),inactive
27,C/C=C(\C)C(=O)O[C@@H]1[C@@H](O)[C@@H]2O[C@H]3[C@H](O[C@@H](CCCCC)CCCCCCC(=O)CCC(=O)OC[C@@H](O2)[C@H]1OC(=O)/C=C/c1ccccc1)O[C@H](C)[C@H](OC(C)=O)[C@@H]3O,16.6 µM (active)
28,CO[C@@H](/C=C/CC/C=C/C(=O)O)[C@@H](O)[C@H](C)/C=C(\C)[C@H](O)[C@H](C)C(=O)CCCC1CC(=O)NC(=O)C1,inactive
29,C/C=C1/CN2C3CC1C1=CCC(=O)N4c5ccccc5[C@@]3(C[C@@H]2C2=C[C@H]3C5CC6N(CC[C@@]67c6ccccc6N(C2=O)[C@@H]37)C/C5=C/C)[C@H]14 (some centres undefined),inactive
